Experimental data published in PubChem BioAssay (NCATS).
Records with an inconclusive call do not appear. Active and inactive are the calls of the source. The call rests on the fitted dose curve; in most records, active means well fitted inhibition curve with a large enough effect; inconclusive means small, poorly fitted or top-dose-only effect; inactive means flat fitted curve, though single readings scatter.

Columns and labels:
[1] = tested on: PC49; test: qHTS profiling for inhibitors of Plasmodium falciparum proliferation (AID 504749);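 further: 0% = DMSO vehicle and full inhibition = artemisinin control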; conditions: P. falciparum in erythrocytes, SYBR Green DNA, 72 h; series mostly up to 28.7 µM
In short: (§1)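 Parasite proliferation within erythrocytes, 72 h exposure. Endpoint: SYBR Green I fluorescence after overnight lysis at room temperature. Controls: 0.29 uM artemisinin, DMSO.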

[2] = tested on: SC27B; test: as above; conditions: P. falciparum in erythrocytes, SYBR Green DNA, 72 h; series mostly up to 28.7 µM
In short: as §1

[3] = tested on: TAB109; test: as above; conditions: P. falciparum in erythrocytes, SYBR Green DNA, 72 h; series mostly up to 28.7 µM
In short: as §1

[4] = tested on: TAB113; test: as above; conditions: P. falciparum in erythrocytes, SYBR Green DNA, 72 h; series mostly up to 28.7 µM
In short: as §1

[5] = tested on: TAB165; test: as above; conditions: P. falciparum in erythrocytes, SYBR Green DNA, 72 h; series mostly up to 28.7 µM
In short: as §1

[6] = tested on: W2; test: as above; conditions: P. falciparum in erythrocytes, SYBR Green DNA, 72 h; series mostly up to 28.7 µM
In short: as §1

[7] = tested on: CRL-7250; test: Cytotoxic Profiling of Annotated Libraries Using Quantitative High-Throughput Screening (AID 1296008); conditions: Five cell lines viability, CellTiter-Glo ATP luminescence, 48-72 h; active compounds read low; on max response: on the % scale 0 is the no-effect control and ±100 the full control effect
In short: (§2)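 Compounds were pin-transferred onto cells and incubated 48 or 72 hr at 37 degree Celsius, 95% humidity. CellTiter-Glo was added, plates sat 10 min at room temperature, then ATP-coupled luminescence was imaged as the viability read-out.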

[8] = tested on: HEK293; test: as above; conditions: Five cell lines viability, CellTiter-Glo ATP luminescence, 48-72 h; active compounds read low
In short: as §2

[9] = tested on: HaCat; test: as above; conditions: Five cell lines viability, CellTiter-Glo ATP luminescence, 48-72 h; active compounds read low
In short: as §2

[10] = tested on: KB-3-1; test: as above; conditions: Five cell lines viability, CellTiter-Glo ATP luminescence, 48-72 h, active compounds read low
In short: as §2

[11] = tested on: NIH3T3; test: as above; conditions: Five cell lines viability, CellTiter-Glo ATP luminescence, 48-72 h; active compounds read low
In short: as §2

[12] = tested on: MCC-13; test: qHTS assay to identify novel small-molecules to repurpose for Merkel cell carcinoma treatment (AID 1296009); conditions: MCC and control cell lines, CellTiter-Glo viability, 72 h; series mostly up to 46 µM
In short: (§3)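 qHTS format: cells treated with library compounds in DMSO across 8 (NPC) or 11 (MIPE) concentrations. Readout after 72 hr at 37 degree celsius was CellTiter-Glo luminescence.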

[13] = tested on: MCC-26; test: as above; conditions: MCC and control cell lines, CellTiter-Glo viability, 72 h; series mostly up to 46 µM
In short: as §3

[14] = tested on: MKL-1; test: as above; conditions: MCC and control cell lines, CellTiter-Glo viability, 72 h; series mostly up to 46 µM
In short: as §3

[15] = tested on: MKL-2; test: as above; conditions: MCC and control cell lines, CellTiter-Glo viability, 72 h; series mostly up to 46 µM
In short: as §3

[16] = tested on: NIH3T3; test: as above; conditions: MCC and control cell lines, CellTiter-Glo viability, 72 h; at 44.8 µM (top of the series) unless noted
In short: as §3

[17] = tested on: UISO; test: as above; conditions: MCC and control cell lines, CellTiter-Glo viability, 72 h; series mostly up to 46 µM
In short: as §3

[18] = tested on: WaGa; test: as above; conditions: MCC and control cell lines, CellTiter-Glo viability, 72 h; series mostly up to 46 µM
In short: as §3
Further: nearly all actives have a fitted effect of over 60% in size.

Nc1ncnc(Nc2ccccc2)n1
inactive: Potency [1] | Potency [2] | Potency [3] | Potency [4] | Potency [5] | Potency [6] | max response [7] -1.48% | max response [8] -7.91% | max response [9] 0.531% | max response [10] 3.24% | outcome [11] | outcome [12] | outcome [13] | outcome [14] | outcome [15] | outcome [16] | outcome [17] | outcome [18]

CC(C)CCCC(C)CCCC(C)CCCCC(C)CCCC(C)CCCC(C)C (configuration not stated)
inactive: Potency [1] | Potency [2] | Potency [3] | Potency [4] | Potency [5] | Potency [6] | outcome [7] | max response [8] -6.17% | max response [9] -19.8% | max response [10] 12.8% | max response [11] -1.47% | outcome [12] | outcome [13] | outcome [14] | outcome [15] | outcome [17] | outcome [18]

Cc1cc(C)nc(NS(=O)(=O)c2ccc(N)cc2)n1
inactive: Potency [1] | Potency [2] | Potency [3] | Potency [4] | Potency [5] | Potency [6] | max response [7] -8.07% | max response [8] 3.16% | max response [9] 3.39% | max response [10] -0.934% | outcome [11] | outcome [12] | outcome [13] | outcome [14] | outcome [15] | outcome [16] | outcome [17] | outcome [18]

CCCCCCCCCCCCCCCCCCO
inactive: Potency [1] | Potency [2] | Potency [3] | Potency [4] | Potency [5] | Potency [6] | max response [7] 0.886% | max response [8] -5.18% | max response [9] -4.21% | max response [10] 12.1% | outcome [11] | outcome [12] | outcome [13] | outcome [14] | outcome [15] | outcome [16] | outcome [17] | outcome [18]

CCN(CC)CCc1nc(-c2ccccc2)no1
inactive: Potency [1] | Potency [2] | Potency [3] | Potency [4] | Potency [5] | Potency [6] | max response [7] 3.52% | max response [8] -5.93% | max response [9] 4.68% | max response [10] 7.98% | max response [11] 1.98% | outcome [12] | outcome [13] | outcome [14] | outcome [15] | outcome [17] | outcome [18]

CCCC(O)C(CC)CO (configuration not stated)
inactive: Potency [1] | Potency [2] | Potency [3] | Potency [4] | Potency [5] | Potency [6] | max response [7] -3.08% | max response [8] -1.45% | max response [9] -9.38% | max response [10] 9.23% | outcome [11] | outcome [12] | outcome [13] | outcome [14] | outcome [15] | outcome [16] | outcome [17] | outcome [18]

O=C(OOC(=O)c1ccccc1)c1ccccc1
inactive: Potency [1] | Potency [2] | Potency [3] | Potency [4] | Potency [5] | Potency [6] | outcome [7] | max response [8] 2.9% | max response [9] -8.52% | max response [10] -3.15% | outcome [11] | outcome [12] | outcome [13] | outcome [14] | outcome [15] | outcome [16] | outcome [17] | outcome [18]

O=C(CCBr)N1CCN(C(=O)CCBr)CC1
inactive: Potency [1] | Potency [2] | Potency [3] | Potency [4] | Potency [5] | Potency [6] | max response [7] -5.81% | max response [8] 0.232% | max response [9] -10.3% | max response [10] -5.88% | outcome [11] | outcome [12] | outcome [13] | outcome [14] | outcome [15] | outcome [16] | outcome [17] | outcome [18]

Cc1cc(=O)[nH]c(=S)[nH]1
inactive: Potency [1] | Potency [2] | Potency [3] | Potency [4] | Potency [5] | Potency [6] | max response [7] 1.13% | max response [8] -1.11% | max response [9] -13.5% | max response [10] -0.427% | outcome [11] | outcome [12] | outcome [13] | outcome [14] | outcome [15] | outcome [16] | outcome [17] | outcome [18]

O=C(CN1CCNCC1)NC1CCCCC1
inactive: Potency [1] | Potency [2] | Potency [3] | Potency [4] | Potency [5] | Potency [6] | max response [7] -5.07% | max response [8] -4.92% | max response [9] 0.716% | max response [10] 2.43% | outcome [11] inactive; activator | outcome [12] | outcome [13] | outcome [14] | outcome [15] | outcome [16] inactive; activator | outcome [17] | outcome [18]

NC(=O)CCCCC1CCSS1 (configuration not stated)
inactive: Potency [1] | Potency [2] | Potency [3] | Potency [4] | Potency [6] | max response [7] -9.01% | max response [8] 2.03% | max response [9] -1.45% | max response [10] -12.5% | max response [11] -6.71% | outcome [12] | outcome [13] | outcome [14] | outcome [15] | outcome [17] | outcome [18]

O=C(O)c1ccc(OCCCOc2ccc(C(=O)O)cc2)cc1
inactive: Potency [1] | Potency [2] | Potency [3] | Potency [4] | Potency [5] | Potency [6] | max response [7] -0.605% | max response [8] -0.863% | max response [9] -3.27% | max response [10] 3.43% | max response [11] 2.41% | outcome [12] | outcome [13] | outcome [14] | outcome [15] | outcome [17] | outcome [18]

O=C(c1ccccc1)C(O)c1ccccc1 (configuration not stated)
inactive: Potency [2] | Potency [3] | Potency [4] | Potency [5] | max response [7] -6.36% | max response [8] -4.36% | max response [9] -0.758% | max response [10] -15.7% | outcome [11] | outcome [12] | outcome [13] | outcome [14] | outcome [15] | outcome [16] | outcome [17] | outcome [18]
